# ST2 IL33 inh: inhibitors of human ST2 (IL1RL1) binding to IL-33, primary screen, biochemical, AlphaLISA. AlphaLISA ST2-Fc/biotin-IL-33 interaction, 1 h. inhibition, % for hits at 17 µM. 2.3% of 78,000 active; in the data active = inhibition above about 30%
# Target sequence (Q01638 whole entry, looked up): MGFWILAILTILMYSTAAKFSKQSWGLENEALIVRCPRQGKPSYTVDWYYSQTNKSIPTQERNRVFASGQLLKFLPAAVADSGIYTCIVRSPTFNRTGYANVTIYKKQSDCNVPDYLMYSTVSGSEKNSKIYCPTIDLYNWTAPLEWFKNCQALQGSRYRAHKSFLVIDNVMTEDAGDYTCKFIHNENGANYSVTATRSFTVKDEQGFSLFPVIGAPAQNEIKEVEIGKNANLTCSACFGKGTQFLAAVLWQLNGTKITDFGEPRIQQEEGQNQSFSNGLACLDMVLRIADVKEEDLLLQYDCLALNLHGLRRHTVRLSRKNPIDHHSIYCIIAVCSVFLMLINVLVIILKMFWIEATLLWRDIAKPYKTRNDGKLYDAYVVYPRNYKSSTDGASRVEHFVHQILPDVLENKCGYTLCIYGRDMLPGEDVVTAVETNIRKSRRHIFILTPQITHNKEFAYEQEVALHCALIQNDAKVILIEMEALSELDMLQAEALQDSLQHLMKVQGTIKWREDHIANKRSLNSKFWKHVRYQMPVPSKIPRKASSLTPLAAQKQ
# * hit, by the source's call; i = inactive. Only a selection was taken, and hits are over-represented in it overall.
SMILES,ST2 IL33 inh
Cc1nc2ccccc2nc1-c1ccc([N+](=O)[O-])cc1,i
CCCCOc1ccc(C2C(C#N)=C(N)Oc3n[nH]c(C)c32)cc1 (stereo not drawn),i
CC(=O)N1CCC(N2C[C@H](O)C[C@H]2c2nc(CS(=O)(=O)c3ccc(F)cc3)no2)CC1,i
CCn1cc(SCC(=O)NCc2ccco2)c2ccccc21,i
COc1ccc(C2=NN(C(=O)CCC(=O)O)C(c3cccc(OC)c3OC)C2)cc1OC (stereo not drawn),i
O=C(CN1C(=O)/C(=C/c2ccccc2F)Sc2ccccc21)N1CCCC1,33%*
CCOC(=O)C1=C(C)NC2=C(C(=O)CCC2)C1c1cc(Br)c(CC)s1 (stereo not drawn),i
CCN(CC)C(=O)CC[C@@H]1CNC(=O)[C@@H]2C[C@H](NC(=S)Nc3ccccc3)CN12,36%*
O=c1[nH]c(SCc2nc3ccc([N+](=O)[O-])cc3[nH]2)nc2ccccc12,i
CCCOc1ccc(-c2ccc(C#N)cc2)cc1,i
CCC(C)NC(=O)c1cc(=O)[nH]c2ccc(S(=O)(=O)N3CCOCC3)cc12 (stereo not drawn),i
CCCn1c(=O)c(C(=O)NC)c(O)c2ccccc21,i
COc1ccc(C2(CNC(=O)/C=C(/C)c3ccccc3)CCCC2)cc1OC,i
CCn1ncc(Cl)c1C(=O)N1CCN(C)C2(CCN(C)CC2)C1,i
O=C(CC[C@@H]1CNC(=O)[C@@H]2C[C@H](NC(=S)Nc3ccccc3)CN12)NC1CC1,i
COc1ccc(/C=C2\SC(c3ccc(C)cc3)=NC2=O)cc1OC,30%*
NC1=NC(=O)/C(=C\c2ccc(-c3ccc(Cl)c([N+](=O)[O-])c3)o2)S1,40%*
O=S(=O)(c1ccc(-c2csc(=Nc3ccccc3)n2CCCO)cc1)N1CCOCC1,39%*
COc1cccc(CN2CCN(Cc3ccccc3F)S2(=O)=O)c1,i
Cc1ccccc1-c1nc2cc(NC(=O)c3ccc4c(c3)OCCO4)ccc2o1,i
COc1cc(/C=C/C(=O)O)cc(OC)c1OC,i
COc1ccc(-c2[nH]nc3c2C(c2c(F)cccc2Cl)C(C#N)=C(N)O3)cc1OC (stereo not drawn),i
CCn1cnnc1CCNC(=O)c1occc1C,i
C=CCSc1nnc2c(n1)OC(c1cccc(C)n1)N(C(C)=O)c1ccccc1-2 (stereo not drawn),i
CC(C)c1ccc(S(=O)(=O)CCc2ccccn2)cc1,i
SMILES,ST2 IL33 inh
CSc1cccc(NC(=O)C2Cc3ccccc3CN2S(C)(=O)=O)c1 (stereo not drawn),i
N#C/C(=C\c1ccc(O)cc1O)c1nc2ccccc2[nH]1,i
O=C(CN1C(=O)/C(=C\c2ccc(Cl)cc2)Sc2ccccc21)NC1CCCC1,i
Cc1cnc(C)c(N2CCN(Cc3nc(-c4sccc4C)oc3C)CC2)n1,i
O=[N+]([O-])c1cccc(-c2noc([C@@H]3C[C@@H](O)CN3Cc3ccccc3)n2)c1,i
CC(=O)N1CCn2c3c(c4cc(C5CCCCC5)ccc42)CCCC31 (stereo not drawn),i
COc1ccc(/C=C2\N=C(c3ccc(C)cc3)OC2=O)cc1Br,i
CN1C[C@@H](NC(=O)COc2ccccc2)C[C@H]1c1nc(-c2cccnc2)no1,65%*
O=[N+]([O-])c1ccc(S(=O)(=O)Nc2ccc(Cl)cc2Cl)cc1,i
Cc1ccc(NC(=O)[C@H]2[C@@H](C(=O)O)[C@H]3C=C[C@@H]2C3)c(C)c1,i
O=C(Nc1ccccc1[N+](=O)[O-])C1=C(O)CCn2c1nc1ccccc12,34%*
c1cnc(-c2cc(NCc3cccnc3)nc3[nH]ccc23)nc1,35%*
CN1CCN(c2nc3c(c(=O)n(C)c(=O)n3C)n2CCSc2nc3ccccc3o2)CC1,i
COCCNC(=S)N[C@H]1C[C@H]2C(=O)NC[C@@H](CCC(=O)N3CCN(c4ccccn4)CC3)N2C1,i
Oc1ccc(N=Cc2cccc(I)c2O)cc1-c1nc2ccccc2o1,41%*
CC(Nc1cc(N2CCN(S(=O)(=O)N(C)C)CC2)ccc1[N+](=O)[O-])c1ccccc1 (stereo not drawn),30%*
Cn1c(=O)c2c(nc(Oc3ccccc3)n2C)n(C)c1=O,i
Cc1c(NS(=O)(=O)c2ccc3c(c2)C(=O)c2ccccc2-3)c(=O)n(-c2ccccc2)n1C,i
Oc1ccccc1/C=C/c1nc(-c2ccccc2O)n(-c2ccccc2)n1,36%*
COC(=O)CSc1nc(C)nc2c1c(=O)n(C)c(=O)n2C,i
CCC(C)NC(=O)C1CC1c1ccccc1 (stereo not drawn),i
Cc1nc2ccc3nc(NC(=O)c4ccccc4Cl)sc3c2s1,i
Cn1cc(C=C2C(=O)OC3(CCCCC3)OC2=O)c2ccccc21,41%*
COc1nc(N(C)C)nc(N(C)C)n1,i
Cc1ccc(Nc2ncnc3c2cnn3Cc2ccccc2)c(C)c1,i
SMILES,ST2 IL33 inh
O=C(CCS(=O)(=O)c1cccs1)NC1CCCCC1,i
Oc1ccccc1C=Nc1ccccc1-c1nnc2n1CCCCC2,i
Cc1nc2ccccc2c(=O)n1-c1ccc(N2CCOCC2)c(C(F)(F)F)c1,i
COc1cccc(-n2cc(CN(C)C(=O)Nc3nc(C)ns3)cn2)c1,i
O=C(O)C1=CC(=C(c2ccc(O)c(C(=O)O)c2)c2ccc(O)c(C(=O)O)c2)C=CC1=O,89%*
Cn1c(=NC(=O)c2ccc(S(=O)(=O)N3CCCC3)cc2)sc2cc(Cl)ccc21,i
CC(C)Cc1ccc(S(=O)(=O)Nc2ccccc2)cc1,i
COc1ccc(S(=O)(=O)N2CCCC2)cc1,i
CCOC(=O)C1(CCOC)CCN(C(=O)c2cc(OC)c(OC)c(OC)c2)CC1,i
N/C(=N/OC(=O)N1c2ccccc2Sc2ccccc21)c1ccccc1,50%*
Cn1ccnc1C(NC(=O)Cc1ccccn1)C1CC1 (stereo not drawn),i
O=c1c(-c2ccccc2CN2CCOCC2)ccc2n1C[C@H]1C[C@@H]2CN(CCCc2ccccc2)C1,i
Cc1ccc2nc(-c3cc(N=Cc4cccc([N+](=O)[O-])c4)ccc3O)[nH]c2c1,43%*
CCOC(=O)CN(Cc1ccccc1Cl)S(=O)(=O)c1ccc(C(C)(C)C)cc1,i
O=C(O)c1cc(-c2cc(C(=O)O)c3ccccc3n2)nc2ccccc12,i
COC(=O)[C@@H]1CN(C(=O)c2cccc(F)c2)CCN1C(=O)c1cccnc1,i
Cc1ccc(N2NC(=O)/C(=C/c3ccc(Cl)cc3)C2=O)cc1Cl,i
Cc1ccc2c(c1)c1c(n2CCC#N)C(=O)CCC1,i
O=C(O)c1ccccc1N1C(=O)c2cc(Cl)c(Cl)cc2C1=O,i
O=C(C1CC1)N(c1ccc(F)cc1)C1C=CS(=O)(=O)C1 (stereo not drawn),i
Cn1c(=O)c2nc(-c3ccccc3Br)oc2c2ccccc21,i
CN1CCN(c2nc3c(c(=O)n(C)c(=O)n3C)n2Cc2c(Cl)cccc2Cl)CC1,i
CC(C)n1c2ccccc2c2nnc(SCC(=O)Nc3ccc(F)c(F)c3)nc21,i
COc1cccc(/C=C2\C(=O)N(c3cccc(Cl)c3)N=C2C)c1,i

# Compound activity as filed in PubChem BioAssay.
